Reference: PubChem BioAssay AID624491 (Broad Institute, 2012)
Among all 1,800 compounds or so, about 1,400 (78%) were called active. Another 2% or so got no clear call; they are omitted.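 How the source made its calls: active means fitted curve crossing a set activation limit at or below the highest valid dose tested; inconclusive means flat fit at 30 to 70% activation, or poor fit; inactive means the rest, including signal decreases.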 The set was probably picked from earlier hits. Not all results are given here. Measured potencies and affinities stand elsewhere.

assay: N-linked glycosylation inhibitors, luciferase reporter, dose response, D54 ERlucT cells, luminescence, cherry-picks (AID 624491); conditions: 24 h, 100% = twice neutral-control luminescence; series mostly up to 19.5 µM;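 further: signal gain reflects blocked N-linked glycosylation of a luciferase reporter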

Activation (NLG inhibition), inactive:
COc1ccc(NC(=O)C2Cc3c(-c4ccc5c(c4)OCO5)ccnc3O2)cc1 (stereo not given)
O=C(O)c1ccccc1OC(C(=O)Nc1cc(Cl)cc(Cl)c1)c1ccccc1 (stereo not given)
CCOc1cc(S(=O)(=O)NCc2ccc(OC)cc2)c(OCC)cc1-n1cnnn1
CCOc1ccc2c(c1)C(=NNC(=O)c1ccncc1)c1cc(OCC)ccc1-2
Cc1cc(O)c(NC(=O)c2cc([N+](=O)[O-])ccc2Cl)cc1C
O=C(Nc1cccc(C(F)(F)F)c1)c1sc(Cl)nc1C(F)(F)F
O=C(Cc1cccs1)NCCS(=O)(=O)N1CCN(c2ccccc2F)CC1
CCCn1c2ccccc2c2cnn(CC(=O)NC3CCCC(C)C3C)c(=O)c21 (stereo not given)
CCc1ccc(NC(=O)Cn2c(=O)n(CCC(=O)NC3CCN(Cc4ccccc4)CC3)c(=O)c3ccccc32)cc1
CNC(=O)COC(=O)c1ccccc1C(=O)c1ccc(Cl)c([N+](=O)[O-])c1 11% [at 1.2 µM]
COc1ccc(CN(C(=O)c2ccc(CN3CCOCC3)o2)C(C(=O)NCC2CCCO2)c2ccc(F)cc2)cc1 (stereo not given)
O=C1OC(c2ccc(F)cc2)CC1CN1CCOCC1 (stereo not given)
Nc1c(C(=O)c2ccccc2)sc2nsc(SCCN3CCOCC3)c12
COC(=O)Nc1ccc(S(=O)(=O)N2CCCc3ccccc32)cc1
CCOc1ccc2[nH]c(=O)c(CN(Cc3ccc(F)cc3)C(=O)c3ccco3)cc2c1
O=C(N/N=C/c1cccnc1)c1cc(-c2ccc(Br)cc2)nc2ccccc12
CC1Nc2ncnc(N3CCc4ccccc4C3)c2N(Cc2ccc(Br)cc2)C1=O (stereo not given)
Cc1cccc2[nH]c3c(N4CCC5(CC4)OCCO5)ncnc3c12
COc1ccc(CN2C(=O)C(C)Nc3ncnc(N4CCc5ccccc5C4)c32)cc1 (stereo not given)
COc1ccc(Cn2c(=O)c3[nH]cnc3n(-c3ccccc3C)c2=O)cc1
O=C(Nc1ccccc1)N1CCC(c2nc(-c3ccc(S(=O)(=O)N4CCOCC4)cc3)no2)CC1
COc1ccc(/C=C/C(=O)c2ccc3c4c(cccc24)CC3)cc1
COc1cc(/C=C/C(=O)c2ccc(Cl)s2)cc(OC)c1O
COc1cc(O)c(C(=O)/C=C/c2ccccc2)c(OC)c1
CN1C/C(=C\c2ccc(N3CCOCC3)cc2)C(=O)/C(=C/c2ccc(N3CCOCC3)cc2)C1
COc1ccc(/C=C2\CN(Cc3ccccc3)C/C(=C\c3ccc(OC)cc3)C2=O)cc1
COc1ccc(C(=O)/C=C/c2ccc(OC3CSC3)cc2)cc1OC
CCOc1ccc(/C=C/C(=O)c2ccccc2)cc1OC
COc1ccc(C2=Nn3c(nnc3-c3ccco3)SC2)cc1
COc1ccc(C2=Nn3c(nnc3-c3ccc(OC)cc3)SC2)cc1
COc1ccc(OC)c(-c2nnc3n2N=C(c2ccc(OC)c(OC4CCCC4)c2)CS3)c1
COc1ccc2nc(-c3ccco3)c(-c3ccco3)nc2c1
O=S1(=O)C=CC(Nc2cccc(Cl)c2)C1 (stereo not given)
O=C(CSc1nc2nc(-c3cccs3)cc(C(F)(F)F)c2c(=O)[nH]1)C(F)(F)F
Cc1ccc(C)n1-c1ccc(C(=O)/C=C/N(C)C)cc1
Cc1ccc(-c2cc(NC(=O)CCl)n(-c3ccccc3)n2)cc1
CCOc1ccccc1NC(=O)Cn1nnc(C(=O)NCc2ccc3c(c2)OCO3)c1N
COc1cc(Cl)c(C)cc1NC(=O)CN1CCN(C(=O)C2CC2)CC1
COc1ccc(NC(=O)C2Cc3c(-c4cccc(C(C)=O)c4)ccnc3O2)cc1 (stereo not given)
CCNC(=O)COc1ccc(/C=C2\COc3ccccc3C2=O)cc1OC
CN(Cc1ccc(Cl)s1)C(=O)CCl
CCN(CC(=O)NCc1ccc(F)cc1)C(=O)/C=C/c1ccc(OC)c(S(=O)(=O)NC(C)C)c1
CN1C(=O)c2cccc3c(S(=O)(=O)Nc4ccccc4F)ccc1c23
CCN(CC)CCCNC(=O)c1cc2c(=O)n(CC)c3ccccc3c2s1
COc1cc(C2=NOC(C(=O)NCc3cccs3)C2)cc(OC)c1OC (stereo not given)
CCOC(=O)Nc1c2ccccc2nc2ccccc12
O=C(O)c1ccc(CN2C(=O)c3cccc4c([N+](=O)[O-])ccc(c34)C2=O)cc1
Cc1noc(C)c1COc1ccc(C(=O)NNC(=O)c2ccccc2)cc1
CC[C@@]1(c2ccccc2OC)ON(c2ccccc2C(F)(F)F)C1=O
COc1ccccc1C1=NOC(COc2ccc3c(C)cc(=O)oc3c2)C1 (stereo not given)
COc1cccc(C(=O)Nc2ncc3c(n2)CC(c2ccc(OC)cc2OC)CC3=O)c1 (stereo not given)
Cc1nc2c3cc(F)ccc3n(CCN3CCCCC3)c2s1
NNC(=O)c1ccc2nc(-c3ccc(Br)cc3)cn2c1
Cc1ccc(-c2cc(C(=O)N/N=C/c3c[nH]c4ccccc34)[nH]n2)cc1
COc1ccc(CCn2c(=N)c(C(=O)NC3CCCC3)cc3c(=O)n4ccccc4nc32)cc1OC
COc1cc2cc(C(c3nnnn3C(C)(C)C)N3CCc4ccccc4C3)c(=O)[nH]c2cc1OC (stereo not given)
Cc1cccc(N2CCN(C(=O)c3ccc(Cl)c(S(=O)(=O)NCc4ccco4)c3)CC2)c1C
C=CCN(CC=C)C(=O)CN1C(=O)NC(C)(c2ccc3cc(OC)ccc3c2)C1=O (stereo not given)
NC(=O)/C=C\C(=O)Nc1cccc(C(F)(F)F)c1
O=S(=O)(Nc1cccc2cccnc12)c1ccc(S(=O)(=O)N2CCCC2)cc1
CCN(CC)C(=O)CSc1nc2c(sc(=S)n2-c2ccccc2)c(=O)n1Cc1ccco1
Cc1cc(NC(=O)CSc2nc(C3CC3)nc3sc(C)c(C)c23)no1
COc1ccc(N(CC(=O)Nc2cc(Cl)ccc2OC)S(=O)(=O)c2c(C)noc2C)cc1
Cc1cc(Br)ccc1NC(=O)CCCOc1cc(=O)n(C)c2ccccc12
N#Cc1c(NC(=O)c2cnccn2)sc2c1CCCC2
